Measurements from PubChem BioAssay.
Where “and” joins values, the source holds several entries; their conditions need not be identical. Equal values may be shown once. Calls of active or inactive are those of the source.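 The calls were made as follows, unless noted: active = compounds whose cell count with miR-34 switched on is under 0.7 times the count with it off; inactive = the rest.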 Where a SMILES comes first, the peptide text is derived from it. [ ]: non-standard residue; d: D form.

What was measured:
[1] = system: Aerobactin synthetase IucA (Klebsiella pneumoniae); assay: inhibition of K. pneumoniae IucA enzyme – biochemical, Tocris library, absorbance (AID 1345561; call rule not given here;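 also: 100% = enzyme without compound and 0% = no enzyme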); conditions: purified IucA enzyme assay, absorbance (OD) read-out; stronger effect = lower value;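 tested at 8 µM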
[2] = viability loss with induced miR-34 in A549 – imaging, A549 dox-inducible miR-34, nuclei and caspase counts, primary screen (AID 1347080); conditions: A549 miR-34 inducible, Hoechst nuclei count, 48 h
[3] = galactose survival enhancers in mitochondrial complex I cybrids – cell-based, galactose medium, ATP luminescence, primary screen (AID 1645843;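 active = z-score of at least 1.8 in each of two replicates, scored against plate mean and spread of sample wells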;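 also: positive z means more ATP and so rescue of galactose-driven cybrid death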); conditions: complex I mutant cybrid cells, 72 h, stronger effect = higher value
[4] = stronger effect = lower value, cell number ratio, induced over uninduced
[5] = measured here: relative caspase fold change +Dox/-Dox
[6] = measured here: total cells with miR-34 induction, stronger effect = lower value
[7] = measured here: total cells without miR-34 induction

Row | Compound | remaining activity [1] | fold change [2, 4] | fold change [2, 5] | cell count [2, 6] | cell count [2, 7] | z-score [3]
1 | O=[N+]([O-])c1cccc2c[nH]nc12 | 110% (inactive) | 0.915 (inactive) | 0.873 | 7800 | 8520 | -0.1 (inactive)
2 | Nc1nnc(Sc2ncc([N+](=O)[O-])s2)s1 | 119% (inactive) | 0.911 (inactive) | 4.18 | 3000 | 3290 | -1.04 (inactive)
3 | CCN(CC)CCCCC1CCN(CC(=O)N2c3ccccc3C(=O)Nc3cccnc32)CC1 | 105% (inactive) | 0.936 (inactive) | 1.52 | 8520 | 9110 | -0.225 (inactive)
4 | CC(C)N1CCN(c2ccc(C(=O)c3c(-c4ccc(O)cc4)sc4cc(O)ccc34)cc2)CC1 | 105% (inactive) | 0.989 (inactive) | 1.64 | 6900 | 6980 | -0.43 (inactive)
5 | CC(C)SC(=N)N | 92% (inactive) | 0.945 (inactive) and 0.931 (inactive) | 0.992 and 1.03 | 5980 and 8810 | 6320 and 9460 | 0.865 (inactive)
6 | CNc1cc(OC)c(C(=O)N[C@@H]2CCN(Cc3ccccc3)[C@@H]2C)cc1Cl (racemic) | 104% (inactive) | 0.926 (inactive) | 1.02 | 8160 | 8810 | -0.56 (inactive)
7 | COC(=O)C1=C(C)NC(C)=C(C(=O)NCCCN2CCC(c3ccccc3)(c3ccccc3)CC2)C1c1ccc([N+](=O)[O-])cc1 (configuration not stated) | 98% (inactive) | 0.668 (active) | 1.88 | 294 | 441 | -0.7 (inactive)
8 | CN1C[C@H]2c3ccccc3Oc3ccc(Cl)cc3[C@@H]2C1 (racemic) | 109% (inactive) | 0.868 (inactive) | 2.03 | 5560 | 6410 | -0.745 (inactive)
9 | CCOC(=O)C1CSC(Cc2ccc(OCc3ccc([N+](=O)[O-])cc3)cc2)N1 (configuration not stated) | 95.4% (inactive) | 0.923 (inactive) | 1.54 | 8250 | 8940 | -0.58 (inactive)
10 | CSc1cc2c(cc1C(F)(F)F)N(C(=O)Nc1cccnc1)CC2 | 112% (inactive) | 0.921 (inactive) | 0.728 | 9460 | 10300 | 0.05 (inactive)
11 | O=C(O)CC/C=C\C[C@@H]1CO[C@H](c2ccccc2Cl)O[C@@H]1c1ccccc1O | 75.4% (inactive) | 0.977 (inactive) | 0.805 | 8270 | 8470 | 6.17 (active)
12 | COc1ccc2[nH]c(-c3ccccc3)c(CCNC(C)=O)c2c1 | 99.3% (inactive) | 0.991 (inactive) | 0.88 | 7770 | 7840 | -0.185 (inactive)
13 | CCOc1ccccc1O[C@H](c1ccccc1)[C@H]1CNCCO1 (racemic) | 119% (inactive) | 0.937 (inactive) | 0.923 | 7740 | 8260 | -0.36 (inactive)
14 | CC(C)Oc1cccc(-n2c(CCc3c[nH]c4ccc(Br)cc34)nc3ccccc3c2=O)c1 | 110% (inactive) | 1.07 (inactive) | 0.884 | 6620 | 6200 | -1.18 (inactive)
15 | O=C(Cc1ccccc1)Nc1nc2ccc(Cl)cc2c2nc(-c3ccco3)nn12 | 112% (inactive) | 1 (inactive) | 0.707 | 7840 | 7820 | 0.635 (inactive)
16 | CC(C)N1Cc2cc(S(C)(=O)=O)ccc2N(CCN2CC=C(c3c[nH]c4cc(F)ccc34)CC2)S1(=O)=O | 110% (inactive) | 0.929 (inactive) | 1.15 | 6990 | 7530 | 0.12 (inactive)
17 | N[C@@H](Cc1cc(-c2ccc(Cl)cc2Cl)cc(CP(=O)(O)O)c1O)C(=O)O | 115% (inactive) | 0.913 (inactive) | 0.553 | 8540 | 9350 | 0.635 (inactive)
18 | COc1cc(C[C@H]2C(=O)OC[C@@H]2Cc2ccc(OC)c(OC)c2)ccc1O | 104% (inactive) | 0.937 (inactive) | 0.733 | 4240 | 4530 | -0.76 (inactive)
19 | CCCCCCCCCCCCCCCC(=O)C(F)(F)F | 108% (inactive) | 1.01 (inactive) and 0.961 (inactive) | 0.782 and 1.06 | 5680 and 8900 | 5630 and 9260 | -0.105 (inactive)
20 | COc1cccc(NC(=O)/C=C/c2ccc(Cl)cc2)c1 | 93.6% (inactive) | 0.9 (inactive) | 1.32 | 5860 | 6510 | 0.75 (inactive)
21 | CC(=O)NCC(=O)N[C@H](CCC(=O)O)C(=O)O (Ac-Gly-[dE]-OH) | 103% (inactive) | 0.899 (inactive) | 0.513 | 9020 | 10000 | -0.245 (inactive)
22 | c1ccc(CN2CCC3(CCc4ccccc43)CC2)cc1 | 97.3% (inactive) | 0.952 (inactive) | 0.584 | 8830 | 9280 | 0.76 (inactive)
23 | CCCOc1ccc(Br)cc1-c1cc(-c2ccc(Cl)cc2)[nH]c1-c1ccncc1 | 102% (inactive) | 0.969 (inactive) | 1.19 | 8200 | 8460 | 0.1 (inactive)
24 | c1ccc(Oc2nc(NC3CCCCC3)c3[nH]cnc3n2)cc1 | 110% (inactive) | 0.921 (inactive) | 1.13 | 7420 | 8060 | -0.49 (inactive)

Row | Compound | remaining activity [1] | fold change [2, 4] | fold change [2, 5] | cell count [2, 6] | cell count [2, 7] | z-score [3]
25 | CCCCNC(=O)[C@@H]1Cc2ccccc2N1C(=O)[C@@H](N)CC | 110% (inactive) | 0.978 (inactive) | 1.76 | 9030 | 9230 | 0.245 (inactive)
26 | CCCCC(=O)NCCc1c(Cc2ccccc2)[nH]c2ccccc12 | 108% (inactive) | 0.933 (inactive) | 0.702 | 6310 | 6770 | 0.26 (inactive)
27 | O=C(NCCCCN1CCN(c2cccc(Cl)c2Cl)CC1)c1ccc2c(c1)Cc1ccccc1-2 | 111% (inactive) | 0.929 (inactive) | 1.33 | 8390 | 9030 | -0.17 (inactive)
28 | COc1ccc(S(=O)(=O)N2c3ccc(Cl)cc3[C@](O)(c3ccccc3Cl)[C@@H]2C(=O)N2CCC[C@H]2C(N)=O)cc1OC | 97.7% (inactive) | 0.908 (inactive) | 1.22 | 8610 | 9480 | 0.855 (inactive)
29 | O=c1nc2ccccc2c2n1CC(CN1CCN(c3ccccc3)CC1)N2 (configuration not stated) | 100% (inactive) | 0.869 (inactive) | 0.649 | 9300 | 10700 | -0.605 (inactive)
30 | Cc1nn(C)c2nc(NNC(=O)Nc3cc(Cl)nc(Cl)c3)cc(C(C)C)c12 | 121% (inactive) | 0.867 (inactive) and 1.06 (inactive) | 1.04 and 1.03 | 5060 and 4050 | 5840 and 3820 | -0.55 (inactive)
31 | COC(=O)C1=C(C)NC(C)=C(C(=O)OCCCN2CCC(c3ccccc3)(c3ccccc3)CC2)[C@@H]1c1cccc([N+](=O)[O-])c1 | 109% (inactive) | 1.06 (inactive) | 1.28 | 310 | 292 | -0.83 (inactive)
32 | NCCCCCCCCCCNS(=O)(=O)c1cccc2c(Cl)cccc12 | 98.7% (inactive) | 0.827 (inactive) | 0.835 | 5900 | 7130 | -1.11 (inactive)
33 | Nc1nc(NCCc2ccc(O)cc2)nc2nc(-c3ccco3)nn12 | 109% (inactive) | 0.809 (inactive) | 1.15 | 6780 | 8380 | -0.54 (inactive)
34 | COc1ccc(C2CC(c3c(O)cc(C)oc3=O)=NCCS2)c(OC)c1 (configuration not stated) | 98.6% (inactive) | 1.45 (inactive) | 2.3 | 1350 | 929 | -0.235 (inactive)
35 | CSc1nc(NC2CCCC2)c([N+](=O)[O-])c(NC2CCCC2)n1 | 104% (inactive) | 0.932 (inactive) | 1.24 | 7100 | 7620 | -0.215 (inactive)
36 | CCCCC1CCC(c2nc(-c3ccncc3)no2)CC1 (configuration not stated) | 122% (inactive) | 0.974 (inactive) and 0.949 (inactive) | 0.608 and 1.14 | 5260 and 8140 | 5400 and 8570 | -0.62 (inactive)
37 | O[C@@H]1[C@H](O)[C@@H](CCl)O[C@H]1n1cnc2c(NC3CC4CCC3C4)ncnc21 (some centres not stated) | 108% (inactive) | 0.921 (inactive) | 1.85 | 8570 | 9310 | 1.96 (inactive)
38 | CC#CCOC(=O)C1=CCCN(C)C1 | 109% (inactive) | 0.936 (inactive) | 0.732 | 8580 | 9170 | -0.46 (inactive)
39 | CC1(C)C[C@@H]1C(=O)N/C(=C\CCCCSC[C@@H](N)C(=O)O)C(=O)O | 102% (inactive) | 0.976 (inactive) | 1.46 | 9200 | 9420 | -0.005 (inactive)
40 | COc1ccc(NC(=O)c2ccc(-c3ccc(-c4noc(C)n4)cc3C)cc2)cc1OCCN(C)C | 128% (inactive) | 1.2 (inactive) | 1.18 | 1160 | 962 | -0.765 (inactive)
41 | CC(C)(C)c1cc(C(=O)/C=C/c2ccc(C(=O)O)cc2)cc(C(C)(C)C)c1 | 108% (inactive) | 1.11 (inactive) | 1.56 | 1370 | 1240 | -0.69 (inactive)
42 | Cn1cc(/C=C2/C(=O)Nc3cccnc32)c2ccccc21 | 89.8% (inactive) | 0.833 (inactive) | 1.45 | 2650 | 3180 | -0.435 (inactive)
43 | CCS(=O)(=O)N(C)[C@H]1c2cc(C#N)ccc2OC(C)(C)[C@@H]1O (racemic) | 119% (inactive) | 0.884 (inactive) | 1.36 | 9180 | 10400 | 0.85 (inactive)
44 | c1ncc(CC2CCNCC2)[nH]1 | 101% (inactive) | 0.95 (inactive) | 0.717 | 8900 | 9370 | 0.095 (inactive)
45 | CC(=O)N(O)[C@@H]1c2cc(C#N)ccc2OC(C)(C)[C@H]1O | 89.1% (inactive) | 0.882 (inactive) | 2.17 | 8800 | 9980 | 0.655 (inactive)
46 | N[C@@H](C(=O)O)c1ccc(C(=O)O)c(C(=O)O)c1 | 95.5% (inactive) | 0.914 (inactive) | 0.832 | 8600 | 9410 | 0.05 (inactive)
47 | CN(Cc1ccccc1)C(=O)[C@H](Cc1ccc2ccccc2c1)NC(=O)[C@@H]1CCCN1C(=O)Nc1ccccc1[N+](=O)[O-] | 123% (inactive) | 0.972 (inactive) | 1.17 | 5700 | 5860 | 1.83 (active)
